Bioassay records as filed in PubChem BioAssay.
An excerpt weighted towards active compounds, which were near 2.3% of everything screened.
Nrf2 block = Nrf2 qHTS screen for inhibitors; A549 ARE-Fluc reporter, luciferase luminescence, 18-24 h; Potency, µM (series often up to 46 µM), for inactives: at the top dose activity change, negative = inhibition, hits mostly inhibitors; hit rate 2.1% among 360,000; AID 504444, 2011; also: potency is read from the fitted curve at half-maximal effect; % is scaled to controls: 0 for no effect and ±100 for the full control effect; nearly all actives have a fitted effect of over 60% in size
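Reporter: ARE-Fluc in A549. Exposure: 18-24 h, 37 °C, 5% CO2, 5% FBS OPTI-MEM. Readouts: fluorescent cytotoxicity (CellTiter-Fluor), then luminescent Nrf2 signal after BugLite.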
A549 viability = Nrf2 qHTS screen for inhibitors: counterscreen for cytotoxicity | hit rate 0.16% among 390,000 | Potency, µM (highest dose often 46 µM), for inactives: at the top dose activity change, negative = cytotoxicity, hits mostly inhibitors | A549 ARE-Fluc cells, CellTiter-Fluor viability, 18-24 h; also: potency is read from the fitted curve at half-maximal effect; % is scaled to controls: 0 for no effect and ±100 for the full control effect
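A549 ARE_Fluc cells in 5% FBS OPTI-MEM were exposed to compounds in concentration-response for 18-24 h at 37 deg C. Viability was read by CellTiter-Fluor fluorescence (Ex 405/Em 525) after 30 min, before the luciferase read.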
Nrf2 ARE act = qHTS of Nrf2 Activators; AREc32 ARE-luciferase reporter (MCF7-derived line), luminescence, 24 h; hit rate 0.31% among 410,000; Potency, µM (titrated, usually from 46.1 µM), for the others: top-dose activation, most hits filed as activators; also: potency is read from the fitted curve at half-maximal effect; % of control where 0% means no effect; nearly all actives have a fitted effect of over 65% in size
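AREc32_Fluc, 1000 cells/well, OPTI-MEM + 5% FBS, o/n 37 deg C 5% CO2; 23 nL cpd by pin tool, 24 hr; Steady-Glo 30 min RT, luminescence.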
IL-2 act = qHTS of IL-2 Activators | hit rate 0.065% among 360,000 | AID 652025, 2013 | IL-2 activation reporter assay, cell-based qHTS; stimulated with anti-CD3/CD4/CD28 beads; in transgenic mouse T cells | activation, % (series mostly up to about 46 µM); in the data active = activation above about 50%; inconclusive = mostly about 30% to 49%; also: 0% is about no effect
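EGFP and DsRed fluorescence is measured by plate cytometry in unstimulated transgenic mouse T cells exposed to compound for 60 minutes, then stimulated 18 hours at 37 degrees C with anti-CD3/anti-CD4 beads plus anti-CD28.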
* marks the source's active call; other numbers are inactive results; [ ] = another dose, or the depositor's remark. Unless noted, calls follow the shape of the dose curve; as a rule, active = well fitted curve in the direction sought with a large enough effect; inconclusive = small, poorly fitted or top-dose-only effect, or another doubt; inactive = no such curve, though single readings can be large; an effect the other way counts as inactive or inconclusive.

How did CCCCCn1ncc2c3sc(C)cc3n(C)c2c1=O do in these assays?
Nrf2 block: inconclusive; A549 viability: -3.4%

Results for O=C(Nc1ccncc1)C1CCN(S(=O)(=O)c2cccc(C(F)(F)F)c2)CC1 ?
Nrf2 block: 16.4µM*; A549 viability: -4.0%; Nrf2 ARE act: 0.3%; IL-2 act: 0.3

How did NC(=O)C(C(=O)/C=C/c1ccc(Cl)cc1)=C1SCCS1 do in these assays?
Nrf2 block: inconclusive; A549 viability: inconclusive; Nrf2 ARE act: 7.94µM*; IL-2 act: 0.1

Results for O=C(/C=C/Nc1ccccc1)c1ccccc1 ?
Nrf2 block: inconclusive; A549 viability: -3.2%; Nrf2 ARE act: 10µM*; IL-2 act: 0.1

What do the screens show for `COC(=O)c1sccc1NC(=O)c1ccccc1`?
Nrf2 block: inconclusive; A549 viability: 1.4%; Nrf2 ARE act: 7.08µM*; IL-2 act: -3.6

What do the screens show for `O=C(c1ccc(Cl)cc1)N1CCN(c2ccnc3cc(Cl)ccc23)CC1`?
Nrf2 block: 20.6µM*; A549 viability: inconclusive; Nrf2 ARE act: 2.5%; IL-2 act: -4.4

How did Cc1ccc(OCCSc2nc3ccccc3n2CC(=O)N2CCCCC2)c(C)c1 do in these assays?
Nrf2 block: inconclusive; A549 viability: -0.7%; Nrf2 ARE act: 0.0%

How did Cc1cccc(C)c1NC(=O)CSc1nc(-c2cccs2)cc(C(F)(F)F)n1 do in these assays?
Nrf2 block: -9.8%; A549 viability: -19.6%; Nrf2 ARE act: 0.4%

How did FC(F)(F)c1ccc(N2CCN(c3cc(-c4ccccc4)nc4ncnn34)CC2)nc1 do in these assays?
Nrf2 block: 14.6µM*; A549 viability: inconclusive; Nrf2 ARE act: 6.0%; IL-2 act: 12.7

How did COc1ccc(-c2cnc(SCC(=O)Nc3nc(C(C)(C)C)cs3)n2Cc2ccco2)cc1 do in these assays?
Nrf2 block: 20.6µM*; A549 viability: -15.4%; Nrf2 ARE act: 7.8%; IL-2 act: -0.3

Results for O=S(=O)(NCc1ccccc1Cl)c1ccc(-c2cnc(C3CC3)o2)cc1 ?
A549 viability: -0.2%; Nrf2 ARE act: 1.0%

What do the screens show for `CCCOc1ccc(CNC(=O)CCCn2ncn3c(cc4sc(CC)cc43)c2=O)cc1`?
Nrf2 block: 23.1µM*; A549 viability: inconclusive; Nrf2 ARE act: -2.4%

How did O=C(c1ccccn1)N(Cc1ccco1)C1(C(=O)NC2CCCC2)CCCCC1 do in these assays?
Nrf2 block: -3.2%; A549 viability: -10.0%; Nrf2 ARE act: 0.1%; IL-2 act: -1.9

How did O=C(CNC(=O)c1cccc(Cl)c1)OC(C(=O)Nc1cc(C(F)(F)F)ccc1Cl)c1ccccc1 (configuration not stated) do in these assays?
Nrf2 block: 23.1µM*; A549 viability: -25.4%

How did CC1(C)CC(=O)C2=C(C1)NC(Nc1nc3ccccc3o1)=NC2c1ccccc1 (configuration not stated) do in these assays?
Nrf2 block: 3.6%; A549 viability: -2.6%

How did COc1cccc(N2CCN(c3ncccn3)CC2)c1 do in these assays?
Nrf2 block: inconclusive; A549 viability: -4.7%; Nrf2 ARE act: 2.7%; IL-2 act: -1.0

Results for O=C(O)CCc1ccc(-c2ccccc2)n1-c1cccc(Br)c1 ?
Nrf2 block: 5.1%; A549 viability: -5.6%; Nrf2 ARE act: 20.6%

Results for Cc1cc(Nc2cccc(Cl)c2)nc2ccc(NC(=O)Cc3ccc(Cl)cc3)cc12 ?
Nrf2 block: 23.1µM*; A549 viability: inconclusive; Nrf2 ARE act: -1.7%

How did Cc1noc(C)c1S(=O)(=O)NCCc1csc2nc(-c3ccc(F)cc3)nn12 do in these assays?
A549 viability: -16.0%; Nrf2 ARE act: 5.0%

How did Cc1cccc(Cn2c(SCc3ccc(C(=O)NC4CCCC4)cc3)nc3ccncc32)c1 do in these assays?
Nrf2 block: 20.6µM*; A549 viability: -5.6%; Nrf2 ARE act: 0.6%

How did NC(=O)[C@H]1CC2(CC(c3cccc(NC(=O)COc4ccc(Cl)cc4)c3)=NO2)CN1C(=O)c1ccccc1C(=O)c1ccccc1 (some centres not stated) do in these assays?
Nrf2 block: inconclusive; A549 viability: -15.7%; Nrf2 ARE act: 3.6%; IL-2 act: -0.7
